Results reported in PubChem BioAssay AID504684 (Southern Research Specialized Biocontainment Screening …, 2011).
Entries with a potency or affinity are not part of this list. The source made the active and inactive calls. No rule for the calls is given here.

Assay: Vero cell cytotoxicity, cytotoxicity control for M. tuberculosis inhibitor project, purified and synthesized samples, set 3 (AID 504684)
Details: series mostly up to 100 µM

CCOC1OC(=O)C(Cl)=C1Nc1ccccc1C (stereo not drawn)
outcome: inactive

CC[N+](C)(CC)CCCCOc1ccc2c(c1)C(=O)c1cc(OCCCC[N+](C)(CC)CC)ccc1-2
outcome: inactive

CCOC(=O)CSc1nc(C)c(C)c(=O)[nH]1
outcome: inactive

Cc1c[nH]c(=S)[nH]c1=O
outcome: inactive

COc1cc(NC(=O)C/C(C)=N/NC(=O)c2ccccn2)c(OC)cc1Cl
outcome: inactive

CC(=NCc1ccc2c(c1)OCO2)C1=C(O)c2ccccc2C1=O
outcome: inactive

Cc1cc(=O)[nH]c(SCC(=O)Nc2ccccc2)n1
outcome: inactive

Cc1[nH]c(=S)[nH]c(=O)c1C
outcome: inactive

O=C(CSc1nc2ccccc2c(=O)[nH]1)NC1CCCCC1
outcome: inactive

O=C(CSc1ccccn1)NC1CCCCC1
outcome: inactive

COC(=O)C1CC(=O)N(c2ccc(OCc3ccccc3Cl)cc2)C1 (stereo not drawn)
outcome: inactive

O=C(CSc1nc(O)cc(=O)[nH]1)Nc1ccccc1
outcome: inactive

CCOC(=O)COn1c2c(c3c4no[n+]([O-])c4ccc31)CCCC2
outcome: inactive

COC(=O)C(C)Oc1ccc(-c2nccc(-c3ccccn3)n2)cc1 (stereo not drawn)
outcome: inactive

CCSc1nc(C)c(C)c(=O)[nH]1
outcome: inactive

Cc1cc(=O)[nH]c(=S)[nH]1
outcome: inactive

COC(=O)C(C)Oc1ccc(Cc2ncc(C(F)(F)F)cc2Cl)cc1 (stereo not drawn)
outcome: inactive

O=C(CSc1ncccn1)NC1CCCCC1
outcome: inactive

Cc1nc(SCC(=O)NC2CCCCC2)[nH]c(=O)c1C
outcome: inactive

Cc1ccc(NC(=O)COC(=O)CCc2c[nH]c3ccccc23)cc1[N+](=O)[O-]
outcome: inactive

CCOC(=O)COc1ccc(/C=C2\NC(=S)N(CC)C2=O)cc1
outcome: inactive

Cc1nc(SCC(N)=O)[nH]c(=O)c1C
outcome: inactive

O=C(CSc1nccc(=O)[nH]1)Nc1ccc(N2CCOCC2)cc1
outcome: inactive
